Results as given in PubChem BioAssay AID504577 (NMMLSC, 2011).
About 1,300 (0.37%) of roughly 350,000 compounds were called active. The entries come from a sample that favours actives as a whole. A number with no mark means an inactive call. Rule as the data show it: active = response mostly above about 7.3% (no sharp cut-off); inactive = mostly below about 5.4%.

Assay: yeast vacuolar ATPase proton transport modulators – pHLuorin cytosolic pH fluorescence, primary screen (AID 504577); also: actives read high
Conditions: S. cerevisiae, at 10 µM, hits give high values

Compound | response
OC(COc1ccccc1)CN1CCN(c2cccc(Cl)c2)CC1 (stereo not drawn) | -2.02%
CSCc1nnc(NC(=O)c2ccc(S(=O)(=O)N3CCCCC3C)cc2)o1 (stereo not drawn) | -2.27%
CC(=O)NNC(=O)c1csc(Cc2c(Cl)sc3ccc(Cl)cc23)n1 | -1.89%
Cc1cc(-c2ccc(S(=O)(=O)N3CCc4ccccc4C3)s2)on1 | -0.48%
COc1cc(CN2CCCC(C(=O)c3ccc(SC)cc3)C2)cc(Cl)c1O (stereo not drawn) | 13.8% (active)
Cc1ccccc1NC(=O)N1CCCC1C(=O)NCc1ccccc1 (stereo not drawn) | -1.65%
CCOc1ccccc1NC(=O)C1CCN(S(=O)(=O)c2c(C)nn(C)c2C)CC1 | -3.78%
Cc1ccc(S(=O)(=O)N(C)c2ccc(OCC(=O)NC3=NCCS3)cc2)cc1 | -1.26%
COc1ccc(N2CCN(C(=O)/C(C#N)=C/c3ccccc3)CC2)cc1 | 24.1% (active)
CCCc1nc(SCC(=O)N2CCCC2)c2c(=O)n(C)c(=O)n(C)c2n1 | 3.73%
Cc1cc(C(=O)NC2CCN(Cc3ccccc3)CC2)n[nH]1 | 4.4%
O=C(COC(=O)c1ccccc1Br)Nc1nnc(-c2ccccc2)o1 | 10.2% (active)
CC(C)c1ccc(OCC(O)CN2CCN(c3ccccn3)CC2)cc1 (stereo not drawn) | 1.79%
CCCCn1c(N)c(N(CCOC)C(=O)c2oc3ccc(OC)cc3c2C)c(=O)[nH]c1=O | 0.93%
Cc1cc(OC(=O)c2ccccc2)c([N+](=O)[O-])c(=O)[nH]1 | 11.5% (active)
COc1ccc(CCN2C(=O)N(c3ccc(OC)cc3)C(=O)C2CC(=O)Nc2ccc(OC)cc2)cc1 (stereo not drawn) | 9.93% (active)
Cc1cc(OC(=O)c2ccc(OC(C)C)cc2)c([N+](=O)[O-])c(=O)[nH]1 | 0.32%
c1ccc(CNc2ncnc3[nH]ncc23)cc1 | -0.7%
Fc1ccccc1Cc1ccc(Cl)nn1 | -1.91%
OC(COc1cccc2ccccc12)CN1CCN(c2ccccn2)CC1 (stereo not drawn) | 16.7% (active)

Compound | response
CCC(C)NC(=O)c1ccc(NC(=O)CC2SC(N3CCCCC3)=NC2=O)cc1 (stereo not drawn) | 1.4%
O=C(OCCOc1ccccc1Cl)c1cc(S(=O)(=O)N2CCCCC2)ccc1N1CCOCC1 | -0.35%
Cc1c(C)c(C)c(S(=O)(=O)N2CCC3(CC2)OCCO3)c(C)c1C | -4.64%
CC(C(=O)Nc1ccc(F)c(F)c1F)N1CCCCCC1 (stereo not drawn) | 3.53%
COCCNc1cc(NCCOC)c([N+](=O)[O-])cc1[N+](=O)[O-] | 2.79%
Cc1ccc2nc(SCC(=O)NC3CCCC3)[nH]c2c1 | 1.94%
COc1ccc(C(=O)NC2CC2)cc1OC1CCN(Cc2ccc(SC)cc2)CC1 | -0.55%
O=C(C1=C[C@H](c2coc3ccccc3c2=O)C[C@H](OCc2ccc(CO)cc2)O1)N1CCN(Cc2ccccc2)CC1 | 2.61%
CCC(C)c1ccc(NC(=O)COC(=O)C2CCCC2)cc1 (stereo not drawn) | -0.68%
CC(=O)N1CCC(N(C(=O)Nc2ccc(Cl)cc2)C(C)C)CC1 | 12.3% (active)
C[C@@H](O)c1nc2ccccc2n1N | 0.82%
Cc1ccc2c(cnn2C(=O)CCC(=O)NC2CCCC2)c1 | 16.8% (active)
COCCN(Cc1ccccc1)C(=O)Cc1ccc(S(=O)(=O)N2CCOCC2)s1 | 0.76%
COc1ccc(S(=O)(=O)N2CCCCC2)cc1NC(=O)C1CC(=O)N(c2ccc3c(c2)OCCO3)C1 (stereo not drawn) | -6.01%
CN(c1ccccn1)c1ncnc2[nH]ncc12 | 15.2% (active)
O=C(Nc1ccc(N2CCOCC2)cc1)c1ccc(-c2ccccc2[N+](=O)[O-])o1 | -1.06%
COc1ccc(N2CCN(C(=O)CCNC(=O)c3ccc(Br)cc3)CC2)cc1 | -3.69%
O=C(c1ccc(=O)oc1)N1CCC(C(O)(c2ccccc2)c2ccccc2)CC1 | 2.64%
CC(=O)Nc1ccccc1C(=O)C(=O)Nc1ccc(F)cc1 | 1.43%
CCOC(=O)C1CCN(C(=O)Nc2ccc(Cl)cc2)CC1 | 0.2%

Compound | response
Cc1nccc(-c2ccc(-n3c(C)ccc3C)cc2)n1 | -1.42%
O=C1C=C(c2ccc(Cl)cc2)C(=O)N1Nc1ccccc1 | 11.6% (active)
O=C1NC(c2ccc(-c3ccccc3[N+](=O)[O-])o2)C(C(=O)c2ccc(Cl)cc2)C(O)(C(F)(F)F)N1 (stereo not drawn) | -0.4%
CCOc1nc(OCC)nc(-n2cc(-c3ccccc3)nn2)n1 | 0.96%
Cc1cc(C(F)(F)F)nn1CC(=O)N1CCCC1 | 6.02%
CCCc1cc(=O)[nH]c(SCc2ccc(C#N)cc2)n1 | 11.9% (active)
COc1ccc(Cl)cc1N(CC(=O)N1CCCCC1)S(C)(=O)=O | 0.69%
CCCOc1ccc(C2=CSC3=NCCN23)cc1Cl | -2.58%
Cc1csc(NC(=O)c2ccc(-c3ccc(Cl)cc3Cl)o2)n1 | -2.59%
O=C(NC1CCN(Cc2ccccc2)CC1)c1cc(Br)c(Br)[nH]1 | 10.4% (active)
Cc1ccc(C)c(NC(=O)CN(C)C(=O)COc2ccc3ccccc3c2)c1 | 0.04%
O=C(CNC(=O)c1ccccc1Br)NNC(=O)c1cccs1 | -0.51%
O=C(c1ccc(Cn2cc([N+](=O)[O-])cn2)o1)N1CCCC1 | -2.73%
CCc1nnc(NC(=O)c2cccc(S(=O)(=O)N(C)c3ccc(OC)cc3)c2)s1 | 3.85%
COc1ccc(OC)c(CNC(=O)CCc2nc(-c3cccs3)no2)c1 | -0.51%
CCOC(=O)/C(C#N)=C/c1ccc(N2CCN(Cc3ccccc3)CC2)cc1 | 5.08%
Brc1cnc(N2CCCC2)nc1N1CCCCC1 | -0.57%
Cc1csc(NC(=O)CSc2nc(=O)cc(N)n2-c2ccc(F)cc2)n1 | 1.91%
